The source of these data is PubChem BioAssay AID720724 (Broad Institute, 2013).

Results with a measured potency or affinity are listed apart. Unmarked numbers belong to inactive results.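 Rule for the calls: active = signal falls with a fitted half-maximal dose at most twice the top dose, in every run; inconclusive = steady partial drop, poor fit, or runs disagree; inactive = flat, rising or too weak in every run.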

This test can be described thus: EF1alpha-driven Renilla reporter with control 3'UTR suppression – Clone20-Shn3RL cells, dual-Glo, cherry-pick, set 2, counter-screen for Shn3 3'UTR targeting project, dose response (AID 720724). Particulars: renilla luciferase luminescence, 24 h; series mostly up to 35 µM; activity change, negative = inhibition: at the top concentration. In general terms: A counterscreen serves to expose hits that act by an unwanted route or on another target.
As for `CCOc1ccc(N(C)S(=O)(=O)c2cc(-c3cc(C)no3)ccc2C(C)C)cc1`, the “activity change, negative = inhibition” value is -20%. As to `Cc1nc(SCC(=O)Nc2nc3ccccc3s2)c(C#N)c(C)c1C`, the “activity change, negative = inhibition” value was -12.5%.

Take `Cc1ccc(-c2cn3cc(C)ccc3n2)cc1`: the “activity change, negative = inhibition” value is -12.5%. Take `CCn1c(CNC(=O)c2cc(OC)c(OC)c(OC)c2)cc2cc(C)ccc21`: the “activity change, negative = inhibition” value was -10%.

As to `CC(C)Cn1c(N)c(C(=O)COC(=O)C2Cc3ccccc3CN2S(C)(=O)=O)c(=O)n(C)c1=O` (stereo not drawn), the “activity change, negative = inhibition” value was -46.7%.

For `Cc1onc(-c2ccccc2Cl)c1C(=O)N(C)C1CCCCC1`, the “activity change, negative = inhibition” value is -40%. The same measure for `Cc1ccc(NC(=O)c2cc(S(=O)(=O)NCCC3=CCCCC3)ccc2F)cc1F`: -40%. For `CC(=O)Nc1ccc(OCC(=O)Nc2ccc(Cl)c(S(=O)(=O)N3CCOCC3)c2)cc1`, the “activity change, negative = inhibition” value is -40%.

With `COc1ccc(-n2ncc3c(N4CCCCC4)ncnc32)cc1`, the “activity change, negative = inhibition” value was -12.5%. Then `CCOC(=O)c1oc2ccc(S(=O)(=O)n3nc(-c4ccc(OC)cc4)cc3N)cc2c1C`, with 2.5%; and `CCN(CC)c1ccc(NC(=O)CN2C(=O)CSc3ncccc32)c(C)c1`, with -30%. For the compound `Cc1cc(S(=O)(=O)NCc2ccncc2)c(C)cc1Br`, the “activity change, negative = inhibition” value is 25%. Take `COc1ccc(CC(=O)Nc2ccncc2Cl)cc1`: the “activity change, negative = inhibition” value is -20%.

Regarding `CC(C)CCOc1cccc(OCC(=O)Nc2ccncc2)c1`, the “activity change, negative = inhibition” value was -30%. Then `O=C(CN1C(=O)c2ccccc2S1(=O)=O)c1ccc(Cl)cc1Cl`, with -25%.

In the case of `CCOC(=O)C1CCCN(S(=O)(=O)c2ccc(S(=O)(=O)N3CCCC3)cc2)C1` (stereo not drawn), the “activity change, negative = inhibition” value was -42.5%. For the compound `O=C(c1cc(COc2ccc3ncccc3c2)on1)N1CCCCCC1`, the “activity change, negative = inhibition” value was -12.5%. For the compound `COc1ccccc1NS(=O)(=O)c1cc(NC(=O)c2ccc(Cl)nc2)ccc1Cl`, the “activity change, negative = inhibition” value is -30%.
